According to PubChem BioAssay:
The source made the active and inactive calls. Unless noted, no rule for the calls is given here.

What was measured:
[1] = A549 cell viability effects, profiling panel, calcein-AM fluorescence, 48 h, basal (AID 1162); details: higher = more signal; also: test concentration not given here
[2] = adipocyte viability effects, profiling panel, cell-based, 3T3-L1 adipocytes, calcein-AM fluorescence, 48 h, basal (AID 1163); details: 3T3-L1 adipocytes viability, higher = more signal; also: test concentration not given here
[3] = HepG2 cell viability effects, profiling panel, calcein-AM fluorescence, 48 h, basal (AID 1164); details: higher = more signal; also: test concentration not given here
[4] = MM1S cell viability effects, profiling panel, calcein-AM fluorescence, 48 h, basal (AID 1165); details: higher = more signal;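 also: viability of MM1S multiple myeloma cells under basal unstimulated conditions; test concentration not given here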
[5] = basal RPMI8226 viability, no added stimulus, profiling panel, cell-based, calcein-AM fluorescence, 48 h, PK04 Diversity Set (AID 1166); details: RPMI8226 myeloma viability, higher = more signal;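 also: cells grown under basal conditions without added stimulus; test concentration not given here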
[6] = basal HepG2 mitochondrial membrane potential changes, profiling panel, cell-based, JC-1 fluorescence, 24 h, 100 nL compound (AID 1167); details: higher = more signal; also: test concentration not given here
[7] = basal 3T3-L1 adipocyte mitochondrial potential changes, profiling panel, cell-based, JC-1 fluorescence, 3T3-L1 adipocytes, 24 h, 100 nL compound (AID 1168); details: JC-1 mitochondrial fluorescence, higher = more signal, called active from +8 up or from −8 down; also: test concentration not given here
[8] = basal RPMI8226 mitochondrial membrane potential changes, profiling panel, cell-based, JC-1 fluorescence, 24 h, 100 nL compound (AID 1169); details: RPMI8226 myeloma, JC-1 mitochondrial potential fluorescence, higher = more signal; also: test concentration not given here
[9] = basal MM1S mitochondrial membrane potential changes, profiling panel, cell-based, JC-1 fluorescence, 24 h, 100 nL compound (AID 1170); details: higher = more signal; also: test concentration not given here
[10] = A549 lung cancer cell viability effects, profiling panel, resazurin fluorescence, 24 h, PK04 Diversity Set (AID 1171); details: higher = more signal, called active from +8 up or from −8 down; also: test concentration not given here
[11] = HepG2 liver cancer cell viability effects, profiling panel, resazurin fluorescence, 24 h, PK04 Diversity Set (AID 1172); details: higher = more signal; also: test concentration not given here
[12] = basal S. cerevisiae growth modulation, no modifier, primary screen, OD600, strain BY4716, 24 h, basal condition (AID 1173); details: OD600, 24 h, higher = more signal, called active from +8 up or from −8 down
[13] = MM1S myeloma cell viability, profiling panel, resazurin fluorescence, basal, 24 h, PK04 Diversity Set (AID 1174); details: higher = more signal, called active from +8 up or from −8 down;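 also: MM1S multiple myeloma cell line; test concentration not given here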
[14] = biological target: Dihydroorotate dehydrogenase (quinone), mitochondrial (Plasmodium falciparum (isolate 3D7)) (UniProt Q08210); assay: PfDHODH enzyme inhibitors, primary screen, biochemical, C-terminal His tag, absorbance 600 nm (AID 1175); details: DCIP absorbance 600 nm, higher = more signal, called active from +8 up or from −8 down;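 also: recombinant parasite enzyme with a five histidine tag at its C terminus; test concentration not given here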
[15] = P. aeruginosa biofilm formation inhibitors, primary screen, strain PAO1, LB-PBS medium, absorbance 600 nm (AID 1176); also: test concentration not given here; details: P. aeruginosa PAO1 growth/biofilm, A600, 12 h; higher = more signal
[16] = S. cerevisiae RM11-1a growth modifiers, primary screen, strain RM11-1a, OD600, basal, 24 h (AID 1177); details: OD600, 24 h, higher = more signal, called active from +8 up or from −8 down;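 also: cultures grown under basal conditions with no added stressor; test concentration not given here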
[17] = E. coli acrAB mutant growth effects, primary screen, E. coli filamentation inducers, strain DRC39, OD650, 24 h (AID 1178); details: higher = more signal, called active from +8 up or from −8 down;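 also: growth measured as culture turbidity by optical density at 650 nm; test concentration not given here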
[18] = E. coli acrAB mutant growth effects, primary screen, E. coli filamentation inducers, strain DRC39, OD650, 48 h (AID 1179);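 also: screen aims at cell division blockers that make cells filament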; details: E. coli DRC39 delta-acrAB growth, higher = more signal, called active from +8 up or from −8 down
[19] = RPMI8226 myeloma cell viability, profiling panel, resazurin fluorescence, basal, 24 h, PK04 Diversity Set (AID 1180); details: higher = more signal;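 also: RPMI8826 multiple myeloma cell line at 5000 cells per well; test concentration not given here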
[20] = biological target: E3 ubiquitin-protein ligase XIAP (Homo sapiens) (UniProt P98170); assay: XIAP binders, primary screen, biophysical, small-molecule microarray, fluorescence 635 nm (AID 1181); details: small-molecule microarray binding, higher = more signal;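 also: score merges 667 nm emission and signal to noise over triplicate slides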
E3 ubiquitin-protein ligase XIAP (Homo sapiens), sequence (P98170 whole entry, looked up): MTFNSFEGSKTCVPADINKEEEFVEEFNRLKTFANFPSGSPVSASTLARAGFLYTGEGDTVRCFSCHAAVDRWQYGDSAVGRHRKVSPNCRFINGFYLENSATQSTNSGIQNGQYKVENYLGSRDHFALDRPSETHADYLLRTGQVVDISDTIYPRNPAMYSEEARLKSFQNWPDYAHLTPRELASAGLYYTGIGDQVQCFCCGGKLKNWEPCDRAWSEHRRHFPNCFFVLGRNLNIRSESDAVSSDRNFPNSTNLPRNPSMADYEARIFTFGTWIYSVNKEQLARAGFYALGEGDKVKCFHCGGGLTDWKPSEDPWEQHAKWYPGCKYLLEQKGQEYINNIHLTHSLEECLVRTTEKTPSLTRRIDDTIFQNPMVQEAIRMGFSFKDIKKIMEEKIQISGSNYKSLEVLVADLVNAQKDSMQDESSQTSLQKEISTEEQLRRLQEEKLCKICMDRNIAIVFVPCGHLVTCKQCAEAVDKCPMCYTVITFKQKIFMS

Dihydroorotate dehydrogenase (quinone), mitochondrial (Plasmodium falciparum (isolate 3D7)), sequence (Q08210 whole entry, looked up): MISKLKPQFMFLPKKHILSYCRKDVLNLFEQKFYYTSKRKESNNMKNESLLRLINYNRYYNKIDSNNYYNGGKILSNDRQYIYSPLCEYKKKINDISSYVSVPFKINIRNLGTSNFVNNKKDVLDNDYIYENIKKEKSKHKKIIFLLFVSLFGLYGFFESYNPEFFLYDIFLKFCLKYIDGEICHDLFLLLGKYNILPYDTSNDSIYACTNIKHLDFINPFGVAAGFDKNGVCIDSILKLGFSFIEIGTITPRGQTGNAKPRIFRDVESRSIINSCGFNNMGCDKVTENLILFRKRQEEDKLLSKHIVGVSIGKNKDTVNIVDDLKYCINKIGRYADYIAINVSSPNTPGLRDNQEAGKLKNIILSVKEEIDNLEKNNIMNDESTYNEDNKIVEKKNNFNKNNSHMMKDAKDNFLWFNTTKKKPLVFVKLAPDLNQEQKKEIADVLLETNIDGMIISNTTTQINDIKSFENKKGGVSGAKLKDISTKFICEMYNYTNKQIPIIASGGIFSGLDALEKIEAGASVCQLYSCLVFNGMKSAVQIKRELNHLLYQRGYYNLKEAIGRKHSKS

| SMILES | z-score [1] | z-score [2] | z-score [3] | z-score [4] | z-score [5] | z-score [6] | z-score [7] | z-score [8] | z-score [9] | z-score [10] | z-score [11] | z-score [12] | z-score [13] | composite z-score [14] | z-score [15] | z-score [16] | z-score [17] | z-score [18] | z-score [19] | composite z-score [20] |
| --- | --- | --- | --- | --- | --- | --- | --- | --- | --- | --- | --- | --- | --- | --- | --- | --- | --- | --- | --- | --- |
| COc1ccc(CCNC(=O)[C@@H]2c3ccccc3C(=O)N(Cc3ccccc3C(F)(F)F)[C@H]2c2ccc(CO)cc2)cc1 | 0.0059 | -0.513 | 0.106 | -0.601 | -0.0978 | 1.2 | 0.996 (inactive) | -0.667 | 0.00958 | 2.22 (inactive) | 0.743 | 0.415 (inactive) | 0.711 (inactive) | 0.717 (inactive) | -0.77 (inactive) | 1.51 (inactive) | 0.709 (inactive) | 0.633 (inactive) | 0.837 | 0.0819 |
| O=C1C2C=CC(C(O)c3ccc(Br)cc3)N(Nc3ccccc3)C2C(=O)N1c1ccccc1 (stereo not given) | -1.17 | -1.45 | -0.5 | -1.27 | 0.134 | -1.92 | -0.711 (inactive) | -0.163 | -0.0898 | -0.201 (inactive) | -0.69 | -3.48 (inactive) | -1.95 (inactive) | 1.02 (inactive) | 1.22 (inactive) | 0.501 (inactive) | -0.387 (inactive) | -0.604 (inactive) | -1.48 | 0.184 |
| CC(C)CN1C(=O)[C@@]2(Cc3ccccc31)c1ccccc1C(=O)N(Cc1ccccc1)[C@H]2c1ccc(CO)cc1 | -0.225 | -0.0208 | -0.134 | -0.688 | -0.152 | -0.529 | -0.224 (inactive) | 0.0482 | 1.07 | -0.252 (inactive) | -0.436 | 0.145 (inactive) | -0.765 (inactive) | -2.4 (inactive) | 0.745 (inactive) | -0.286 (inactive) | 0.109 (inactive) | -0.663 (inactive) | -0.904 | -0.25 |
| C[N+](C)(C)CCCCCCNC(=O)[C@@H]1C[C@@H]2C(=O)NCC(=O)N2[C@@H]1c1ccc(O)cc1 | -0.261 | -0.166 | 0.517 | -0.0232 | 0.0324 | -1.58 | 0.251 (inactive) | -0.0725 | -0.534 | 0.28 (inactive) | 0.811 | 0.0566 (inactive) | 0.562 (inactive) | -1.45 (inactive) | -0.447 (inactive) | 0.311 (inactive) | 0.182 (inactive) | 0.128 (inactive) | 0.203 | -0.128 |
| CC1=C2[C@@H](CCc3ccccc3)OB(O)C[C@@H]2[C@@H]2C(=O)C=CC(=O)[C@@H]2C1 | -0.223 | 0.36 | -0.63 | -3.38 | -3.64 | -3.63 | -1.5 (inactive) | -1.12 | -2.78 | -0.247 (inactive) | -0.548 | -17.6 (active) | -1.06 (inactive) | -3.6 (inactive) | 0.589 (inactive) | -0.055 (inactive) | -0.367 (inactive) | -0.0244 (inactive) | -1.13 | 0.0325 |
| Cc1ccc(-c2cccc(=O)o2)cc1 | -0.104 | 0.796 | -0.117 | 0.0881 | -0.774 | -1.35 | -0.263 (inactive) | -0.177 | -0.299 | -0.0164 (inactive) | -0.789 | -2.2 (inactive) | 0.123 (inactive) | -0.919 (inactive) | -0.128 (inactive) | -0.333 (inactive) | -0.418 (inactive) | -0.292 (inactive) | -0.442 | -0.0143 |
| CN(C)C(=O)[C@@]1(CCC(=O)OC(C)(C)C)COC(c2ccc(OCCCO)cc2)=N1 | 0.236 | -0.417 | 0.306 | 0.0475 | 0.0972 | -0.868 | 0.0942 (inactive) | 0.0733 | -1.14 | 0.594 (inactive) | 0.791 | -0.874 (inactive) | 0.265 (inactive) | -0.883 (inactive) | -0.512 (inactive) | -0.0602 (inactive) | 0.115 (inactive) | 0.465 (inactive) | -0.195 | -0.0559 |
| Cc1ccc(F)cc1S(=O)(=O)N[C@@H]1CCN(C(=O)c2ccc(OC(C)C)cc2)C1 | 0.0926 | -1.39 | -0.471 | 0.0842 | -0.705 | -0.14 | -0.0993 (inactive) | -0.276 | -0.497 | -0.216 (inactive) | 0.157 | -2.17 (inactive) | 0.554 (inactive) | -0.431 (inactive) | -0.165 (inactive) | -0.455 (inactive) | 1.16 (inactive) | 0.427 (inactive) | 0.339 | 0.0336 |
| COCCOC(=O)N1C(=O)[C@@]2(c3cc(C#CCNC(N)=O)ccc31)[C@H](C(N)=O)[C@H]1C(=O)O[C@H](c3ccccc3)[C@H](c3ccccc3)N1[C@@H]2c1ccc(OCCO)cc1 | -0.304 | -0.867 | -0.392 | -0.905 | 0.66 | -2.81 | 0.441 (inactive) | -0.634 | -0.602 | 0.452 (inactive) | -0.195 | 0.713 (inactive) | -0.508 (inactive) | 0.506 (inactive) | 0.995 (inactive) | 1.62 (inactive) | 0.152 (inactive) | -0.0952 (inactive) | -1.09 | -0.188 |
| COCCOC(=O)N1C(=O)[C@@]2(c3cc(C#CCCO)ccc31)[C@H](C(=O)N1CCc3cc(OC)c(OC)cc3C1)[C@H]1C(=O)O[C@H](c3ccccc3)[C@H](c3ccccc3)N1[C@@H]2c1ccc(OCCO)cc1 | 1.31 | 1.05 | 1.15 | 0.214 | 1.23 | -0.495 | 1.21 (inactive) | -0.532 | -0.901 | 0.86 (inactive) | 1.36 | 0.543 (inactive) | 0.665 (inactive) | -1.45 (inactive) | 2.19 (inactive) | 0.0817 (inactive) | 0.443 (inactive) | 1.75 (inactive) | 0.152 | -0.0412 |
| C=C(/C(=C/C[C@@H](OC(C)=O)c1ccccc1OCCO)c1cnc2ccccc2c1)C(C)C | -0.0635 | 2.39 | -0.795 | -2.36 | -1.45 | 0.517 | -1.27 (inactive) | -0.0844 | 1.74 | -0.945 (inactive) | -1 | -1.34 (inactive) | -0.601 (inactive) | -5.68 (inactive) | 0.108 (inactive) | 0.29 (inactive) | -0.997 (inactive) | -0.667 (inactive) | -0.267 | -0.102 |
| Cc1ccc(S[C@]2(C(=O)O)CC(=O)N(C3CCCCC3)[C@@H]2c2ccc(CO)cc2)cc1 | -0.0959 | -0.753 | 0.952 | -0.634 | 0.761 | 0.318 | 0.144 (inactive) | -0.148 | -0.776 | -0.345 (inactive) | -0.628 | -1.74 (inactive) | 0.0977 (inactive) | 0.234 (inactive) | 0.512 (inactive) | -0.332 (inactive) | 0.643 (inactive) | 1.48 (inactive) | 0.273 | -0.0031 |
| COc1ccccc1CN1C(=O)c2ccccc2[C@@H](C(=O)NCC(C)C)[C@@H]1c1ccc(CO)cc1 | 0.467 | 0.796 | 0.306 | 0.869 | -2.01 | 0.962 | -1.09 (inactive) | 0.398 | 0.544 | -0.624 (inactive) | -1.4 | 0.352 (inactive) | 0.897 (inactive) | 0.769 (inactive) | 0.31 (inactive) | 0.777 (inactive) | 0.547 (inactive) | 0.347 (inactive) | 1.02 | -0.104 |
| CCOC(=O)C1=CC[C@@H](c2ccccc2)N(S(=O)(=O)c2ccc(C)cc2)[C@H]1C=C(C)C | -1.36 | -1.2 | -1.01 | -1.33 | -0.89 | 4.57 | -0.638 (inactive) | -1.01 | -1.79 | 1.26 (inactive) | 0.576 | 2.78 (inactive) | -0.85 (inactive) | 0.274 (inactive) | 0.229 (inactive) | 1.65 (inactive) | -0.147 (inactive) | 0.449 (inactive) | -2.1 | 0.394 |
| COCCOC(=O)N1C(=O)[C@@]2(c3cc(C#CCCO)ccc31)[C@H](c1ccc(OCCO)cc1)N1[C@H](c3ccccc3)[C@H](c3ccccc3)OC(=O)[C@H]1[C@@H]2C(=O)N1CCc2cc(OC)c(OC)cc2C1 | -0.874 | 0.586 | 0.863 | 0.541 | 0.263 | -0.0698 | 1.79 (inactive) | -0.299 | -1.48 | -0.533 (inactive) | -0.398 | 1.28 (inactive) | -1.24 (inactive) | -1.02 (inactive) | 1.64 (inactive) | 3.35 (inactive) | 0.154 (inactive) | 0.554 (inactive) | 0.908 | -0.102 |
